Test results from PubChem BioAssay (NCATS).
Inconclusive results are not listed. Values without a mark were called inactive. Calls of active or inactive are those of the source. Calls come from the whole dose curve; as a rule, active = well fitted inhibition curve with a large enough effect; inconclusive = small, poorly fitted or top-dose-only effect; inactive = no such curve, though single readings can be large or run the other way.

experiment: Primary qHTS for inhibitors of nuclear receptor binding SET domain protein 2 (NSD2) in an RCH-ACV wild type WT cells (2C) (AID 1645877); settings: RCH-ACV (leukaemia line) NSD2 WT (2C) viability, CellTiter-Glo, 72 h; series mostly up to 44.9 µM; activity change, negative = cell killing: at the top concentration; note: nearly all actives have a fitted effect of over 70% in size
Source text: Assay Provider: Jonathan D. Licht, MD
University of Florida College of Medicine, Gainesville, FL
Mutations in epigenetic regulators are common in relapsed pediatric acute lymphoblastic leukemia (ALL). Here, we uncovered the mechanism underlying the relapse of ALL driven by an activating mutation of the NSD2 histone methyltransferase (p.E1099K). […] Correction of this mutation restored glucocorticoid sensitivity. The transcriptional response to glucocorticoids was blocked in NSD2 mutant cells due to depressed glucocorticoid receptor (GR) levels and the failure of glucocorticoids to autoactivate GR expression. […] Pre-treatment of NSD2 p.E1099K cell lines and PDX samples with PRC2 inhibitors reversed glucocorticoid resistance in vitro and in vivo.
High-throughput drug screening of isogenic RCH-ACV cell lines was performed at the National Center for Advancing Translational Science (NCATS), National Institutes of Health as previously described (1). Briefly, isogenic RCH-ACV NSD2 p.E1099K mutant (9B) and WT cells (2C) were plated at 500 cells/well in a 1536-well plate with a 72-hour incubation with compounds prior to addition of CellTiter-Glo to assess cell viability. NCATS libraries screened include: NPC, MIPE 5.0, Kinase and NPACT. To determine compound activity in the qHTS assay, the concentration-response data for each sample was plotted and modeled by a four-parameter logistic fit yielding IC50 and efficacy (maximal response) values. The area under the curve (AUC) of the dose-response curve ensures both efficacy (magnitude of cell killing) and potency (concentration that elicits cell killing) are accounted for in the analysis of activity.
1. Tobie D Lee, Olivia W Lee, Kyle R Brimacombe, Lu Chen, Rajarshi Guha, Sabrina Lusvarghi, Bethilehem G Tebase, Carleen Klumpp-Thomas, Robert W Robey, Suresh V Ambudkar, Min Shen, Michael M Gottesman, Matthew D Hall. A High-Throughput Screen of a Library of Therapeutics Identifies Cytotoxic Substrates of P-glycoprotein. Mol Pharmacol. 2019, Nov;96(5):629-640.
% is set by controls: 0 for no effect and ±100 for the full control effect; potency is the fitted concentration of half-maximal effect.

Compound | activity change, negative = cell killing | outcome | Potency
COC(=O)c1ccc(O)cc1 | 6.97% | – | –
CCCNC(C)(C)COC(=O)c1ccccc1 | -13.5% | – | –
Cc1cccc(C)c1NC(=O)CC12CCCN1CCC2 | – | inactive | –
C[C@H]1COc2c(C3(N)CC3)c(F)cc3c(=O)c(C(=O)O)cn1c23 | – | inactive | –
CC(=O)NS(=O)(=O)c1ccc(N)cc1 | -0.273% | – | –
CC(CSC(=O)c1ccccc1)C(=O)N1C[C@@H](Sc2ccccc2)C[C@H]1C(=O)O (stereo not given in full) | 9.26% [at 17.3 µM] | – | –
O=C(c1ccccc1)C(O)c1ccccc1 (stereo not given) | – | inactive | –
CC[N+](C)(CC)CCOC(=O)C1c2ccccc2Oc2ccccc21 | – | inactive | –
O=C(CCBr)N1CCN(C(=O)CCBr)CC1 | 5.88% | – | –
O=C(O)CCCCC1CCSS1 (stereo not given) | – | inactive | –
CC(C)CCCC(C)CCCC(C)CCCCC(C)CCCC(C)CCCC(C)C (stereo not given) | -2.11% | – | –
CC(=O)Nc1ccccc1 | – | inactive | –
COc1cc(C(=O)NCCCCCC(=O)O)cc(OC)c1OC | – | inactive | –
CC(=O)Nc1ccc(C(=O)O)cc1 | 8.61% | – | –
Cc1c(C)c2c(c(C)c1OC(=O)c1cccnc1)CC[C@@](C)(CCC[C@H](C)CCC[C@H](C)CCCC(C)C)O2 | 4.14% | – | –
O=C(O)[C@@H]1[C@H]2C[C@H]3c4[nH]c5ccccc5c4CCN3C[C@@H]2CC[C@@H]1O | -9.22% | – | –
O=C(Cn1ccnc1[N+](=O)[O-])NCc1ccccc1 | -6.71% | – | –
O=C1c2ccccc2C(=O)C1c1ccc(Br)cc1 | – | inactive | –
O=C(O)CCCc1ccccc1 | – | – | inactive
CCCCOC(=O)c1ccc(N)cc1 | -19.1% | – | –

Compound | activity change, negative = cell killing | outcome | Potency
CCc1cccc(CC)c1NC(=O)CN(CC(=O)O)CC(=O)O | -2.26% | – | –
Cc1cccc(Nc2ccccc2C(=O)O)c1C | -3.34% | – | –
O=S1(=O)OC(c2ccc(O)cc2)(c2ccc(O)cc2)c2ccccc21 | -1.08% | – | –
CN1CC(=O)NC1=N | 2.5% | – | –
OCc1ccc(Cl)cc1Cl | -4.24% | – | –
C/C=C1\[C@H]2C=C(C)C[C@]1(N)c1ccc(=O)[nH]c1C2 | 7.42% | – | –
O=C(O)c1cc(=O)c2ccccc2o1 | -0.172% | – | –
CCOc1ccc(C(=O)OCCN(CC)CC)cc1 | -4.2% | – | –
CC(=O)Oc1cccc(O)c1 | -8.32% | – | –
Cc1c(NC(C)C)c(=O)n(-c2ccccc2)n1C | -7.39% | – | –
COc1ccc(Cc2cnc(N)nc2N)cc1OC | 8.26% | – | –
CC(=O)OC[C@H]1O[C@@](COC(C)=O)(O[C@H]2O[C@H](COC(C)=O)[C@@H](OC(C)=O)[C@H](OC(C)=O)[C@H]2OC(C)=O)[C@@H](OC(C)=O)[C@@H]1OC(C)=O | -16.1% | – | –
CC(C)C[C@@H](N)C(=O)O | – | – | inactive
CC[N+](CC)(CC(=O)Nc1c(C)cccc1C)Cc1ccccc1 | 7.48% | – | –
CCOC(=O)c1cccnc1 | 5.08% | – | –
Cc1c(I)c(=O)n(-c2ccccc2)n1C | 3.53% | – | –
Nc1ccncc1N | -5.89% | – | –
COc1cc(O)cc(O)c1 | -11.7% | – | –
Cc1c(N(C)C)c(=O)n(-c2ccccc2)n1C | – | inactive | –
CC(=O)OCC(=O)[C@@]1(O)CC[C@H]2[C@@H]3CCC4=CC(=O)C=C[C@]4(C)[C@@]3(F)[C@@H](O)C[C@@]21C | – | – | 21.1 nM (active)
